SW480 rereplic: A quantitative high throughput screen for small molecules that induce DNA re-replication in SW480 colon adenocarcinoma cells; SW480 DNA re-replication, Hoechst DNA content imaging, 48 h; Potency, µM (series often up to 46.1 µM), for the others: top-dose re-replication activation, usual class: activators; 1.8% of 340,000 active; also: % of control where 0% means no effect; nearly all actives have a fitted effect of over 55% in size
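Cells (250 per well) received 23 nL compound or DMSO by pin tool and were kept 48 hr at 37 C, 5% CO2. Nuclei were then stained with Hoechst for 40 min and scanned for DNA content.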
KB-3-1 cytotox: qHTS assay for MDR1-selective chemotherapeutics: Primary screen using the parental adenocarcinoma cell KB-3-1. 1.4% of 400,000 active. AID 1347075, 2019. Potency, µM (titrated, usually from 46.1 µM), most hits filed as cytotoxic. KB-3-1 viability, CellTiter-Glo ATP luminescence, 72 h; also: % is scaled to controls: 0 for no effect and ±100 for the full control effect; nearly all actives have a fitted effect of over 60% in size
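Using CellTiter-Glo luminescence, growth of non-resistant KB-3-1 adenocarcinoma cells is assessed 72 h after pin-tool compound addition at 37 °C. Normalized responses across the concentration series yield fitted curves.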
KB-V1 MDR tox: qHTS assay for MDR1-selective chemotherapeutics: Primary screen using the drug-selected MDR subline cells KB-V1 | KB-V1 MDR cells viability, CellTiter-Glo, 72 h | Potency, µM (highest dose often 46.1 µM), actives largely listed as cytotoxic | 3.4% of 400,000 active | AID 1347076, 2019; also: % is scaled to controls: 0 for no effect and ±100 for the full control effect; nearly all actives have a fitted effect of over 60% in size
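qHTS viability screen in drug-selected KB-V1 MDR cells: 72 h compound treatment at 37 degrees C, ATP luminescence end point.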
MCF10A rereplic: A quantitative high throughput screen for small molecules that induce DNA re-replication in MCF 10a normal breast cells; AID 624296, 2012; Potency, µM (titrated, usually from 46.1 µM), inactives show at the top dose activity, positive = re-replication, actives largely listed as activators; MCF 10A DNA re-replication, Hoechst nuclear intensity, 48 h; 2.9% of 350,000 active; also: % of control where 0% means no effect; nearly all actives have a fitted effect of over 50% in size
ELG1 DNA repair: qHTS screen for small molecules that inhibit ELG1-dependent DNA repair in human embryonic kidney (HEK293T) cells expressing luciferase-tagged ELG1; HEK293T ELG1-luciferase reporter, luminescence, 16 h; DNA damage induced by 5-fluorouridine; Potency, µM (doses to about 46.1 µM), for the others: at the highest dose activity change, negative = inhibition, actives largely listed as inhibitors; 2.3% of 330,000 active; AID 504467, 2011; also: % is scaled to controls: 0 for no effect and ±100 for the full control effect; nearly all actives have a fitted effect of over 55% in size
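DMSO vehicle served as the neutral condition. Each well held 2,000 cells given 5-fluorouridine plus compound; after 16 hr at 37 °C/5% CO2, ONE-Glo was added and luciferase measured 30 min later.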
Starred values were filed as active, the others as inactive; i = inactive; u = inconclusive; x = no result given. This is a sample that favours compounds with a hit; in the whole collection about 8.1% have one here. Calls follow the shape of the dose curve; as a rule, active = well fitted curve in the direction sought with a large enough effect; inconclusive = small, poorly fitted or top-dose-only effect, or another doubt; inactive = no such curve, though single readings can be large; an effect the other way counts as inactive or inconclusive. Potency is read from the fitted curve at half-maximal effect.

SMILES	SW480 rereplic	KB-3-1 cytotox	KB-V1 MDR tox	MCF10A rereplic	ELG1 DNA repair
COCCN(C(=O)c1cccc(-n2cnnn2)c1)c1c(N)n(CC(C)C)c(=O)[nH]c1=O	-68.7%	i	i	1.3%	11.0%
O=S(=O)(NCc1ccco1)c1ccc(S(=O)(=O)N2CCCCC2)cc1	1.4%	i	16.4µM*	5.5%	-4.1%
N#Cc1ccccc1S(=O)(=O)N1CCNS(=O)(=O)c2ccccc21	1.6%	i	u	6.2%	14.4%
CCOc1cccc(NC(=O)C2CC(=O)N(CC)C(=Nc3ccc(F)cc3)S2)c1 (configuration not stated)	x	i	u	x	x
CCOC(=O)C1CCN(S(=O)(=O)c2cc3c4c(c2)C(C)C(=O)N4CCC3)CC1 (configuration not stated)	-13.6%	i	i	4.8%	0.0%
CC(C)CC(=O)NC(=S)Nc1ccc(S(=O)(=O)NC(C)(C)C)cc1	2.5%	i	14.6µM*	5.1%	-27.6%
O=S(=O)([N-]c1nc2ccccc2nc1-[n+]1ccc(CCCc2ccccc2)cc1)c1cccs1	-10.3%	i	u	0.0%	-9.1%
C/C(Cl)=C\Cn1c(Nc2ccc(C)cc2)nc2c1c(=O)n(C)c(=O)n2C	-3.9%	i	i	-4.8%	5.17µM*
CCOc1ccc(NC(=O)CN(C)CC(=O)Nc2ccccc2SC)cc1OCC	2.8%	i	3.66µM*	0.5%	u
O=C(NNC(=S)NC1CCCCC1)c1sc2ccccc2c1Cl	x	i	18.4µM*	u	-18.4%
CCC(=O)/C=C1\Sc2ccc(OC)cc2N1CCO	-15.7%	i	u	u	-3.6%
Cc1onc(-c2ccccc2)c1C(=O)NNC(=S)NC(=O)/C=C/c1ccccc1	u	u	2.91µM*	u	-4.6%
Cn1c(/C=C/c2ccc(Cl)cc2)c([N+](=O)[O-])c(=O)n(C)c1=O	17.8%	u	i	7.31µM*	u
CSc1ccccc1C(=O)N(CC1CCCO1)c1c(N)n(Cc2ccccc2)c(=O)[nH]c1=O (configuration not stated)	0.2%	u	i	0.6%	14.5%
O=C(CSc1nnnn1-c1ccccc1)Nc1ccccc1	-7.9%	i	i	-2.1%	2.5%
COc1cccc(-c2cc(C(F)(F)F)n3ncc(S(=O)(=O)c4ccccc4)c3n2)c1	8.2µM*	i	i	7.31µM*	3.6%
Cc1ccc2nc(-c3ccc(NS(=O)(=O)c4ccc(F)cc4)cc3)sc2c1	u	i	i	14.6µM*	u
CCOc1ccc(NC(=O)c2cc(C)nc3c2c(C)nn3-c2cccc(F)c2)cc1	x	i	i	x	x
O=C(COC(=O)c1cccc(S(=O)(=O)NCc2ccccc2)c1)c1ccccc1	-2.6%	i	i	4.1%	-6.3%
CS(=O)(=O)c1ccc(NC(=O)C2CCCN(C(=O)c3ccc(Cl)cc3)C2)cc1 (configuration not stated)	0.4%	i	i	-0.9%	-5.1%
CCOc1ccc(-c2cc(NC(=O)c3ccc(C)cc3)c(C(=O)OC)s2)cc1	x	i	i	x	x
CC(C)=NNc1nc2c(c(=O)n(C)c(=O)n2C)n1CCc1ccccc1	11.7%	i	i	-2.6%	-9.8%
CCNC(=O)/C(C#N)=C/c1c(N2CCOCC2)nc2ccccn2c1=O	26.8%	i	i	8.4%	-0.9%
COc1ccc(-c2nc(-c3cccs3)c(-c3cccs3)[nH]2)cc1OC	-1.8%	i	i	16.7%	20.6µM*
CC(=O)c1ccc2c(c1)C1C=CCC1C(c1cc3c(cc1Br)OCO3)N2 (configuration not stated)	11.6µM*	5.8µM*	6.51µM*	4.11µM*	-1.0%
SMILES	SW480 rereplic	KB-3-1 cytotox	KB-V1 MDR tox	MCF10A rereplic	ELG1 DNA repair
CCNC(=O)/C(C#N)=C/c1c(N(Cc2ccccc2)Cc2ccccc2)nc2ccccn2c1=O	-158.5%	u	2.91µM*	11.7%	11.6µM*
Cc1ccc(NC(=O)COc2ccccc2C(N)=O)cc1S(=O)(=O)N1CCCCCC1	-14.6%	u	u	9.9%	u
CN(C)c1nc(N)nc(CSc2nnnn2-c2ccc(Cl)cc2)n1	x	i	i	x	x
N[C@@H](CO)C(=O)NNCc1ccc(O)c(O)c1O	-0.3%	x	x	-0.3%	x
COCC(=O)O[C@]1(CCN(C)CCCc2nc3ccccc3[nH]2)CCc2cc(F)ccc2[C@@H]1C(C)C	u	u	14.6µM*	-55.1%	u
CCN(CC)S(=O)(=O)c1ccc2c(c1)c(=O)c(C(=O)NCc1cccs1)cn2C	-124.8%	i	6.51µM*	-31.3%	u
COc1ccc(/C=C/C(=O)Nc2ccccc2)cc1OC	-8.9%	i	i	-0.9%	u
CC(=O)Nc1ccc(N2C(C(C)=O)=NN(c3ccc(Cl)cc3)C2c2sccc2C)cc1 (configuration not stated)	u	i	u	23.1µM*	6.2%
CCc1ccccc1NC(=O)CN1C(=O)C2CCCN2c2ccc(S(=O)(=O)N(CC)CC)cc21 (configuration not stated)	x	i	i	x	x
O=C(Nc1cccc2ncccc12)c1cccc(Br)c1	-1.2%	i	i	4.5%	0.6%
COc1ccc(/C=C2/SC(=S)N(Cc3ccccc3)C2=O)cc1O	-2.0%	i	i	u	u
CC1=C(O)C(=O)C(c2c(C)cc(C)c(Br)c2C)=C(O)C1=O	x	i	u	x	x
COc1ccc(/C=C/C(=O)Nc2cc(C)nn2-c2nc3ccccc3n2Cc2cccc([N+](=O)[O-])c2)cc1	u	u	u	-0.2%	u
CCOc1cc(C(=O)Nc2ccc(NC(=O)c3cc4ccccc4o3)c(OC)c2)cc(OCC)c1OCC	x	i	i	x	x
O=C(Nc1ccc(Br)cn1)c1ccc2nccnc2c1	u	u	16.4µM*	u	x
O=C1/C(=C\c2cc(Cl)c(O)c(Cl)c2)SC(=S)N1Cc1ccccc1	u	u	3.66µM*	2.06µM*	u
O=C1CCCC2=C1C(c1ccsc1)CC(=O)N2c1ccccc1 (configuration not stated)	10.9%	i	13µM*	14.2%	3.6%
COc1cc(/C=C2\NC(=O)NC2=O)cc(Br)c1OC	0.0%	u	5.8µM*	-15.1%	u

Assay outcomes: PubChem BioAssay, National Center for Advancing Translational Sciences (NCATS)
